Columns and labels:
Assay in all cases: DAPPL (digital affinity profiling via proximity ligation, sequencing); 10 mM Tris-HCl pH 7.5, 50 mM NaCl, 1 mM DTT, 4% glycerol, room temperature, 30 min; GST-TFs on glutathione beads, 16-mer random dsDNA library, 0.1% formaldehyde crosslink after washing; high values mean tight binding
FEV = biological target: T1, FEV (Homo sapiens, UniProt Q99581 1-238); details: protein: recombinant; tags: N-terminal GST; dsDNA, one strand shown
T1 sequence: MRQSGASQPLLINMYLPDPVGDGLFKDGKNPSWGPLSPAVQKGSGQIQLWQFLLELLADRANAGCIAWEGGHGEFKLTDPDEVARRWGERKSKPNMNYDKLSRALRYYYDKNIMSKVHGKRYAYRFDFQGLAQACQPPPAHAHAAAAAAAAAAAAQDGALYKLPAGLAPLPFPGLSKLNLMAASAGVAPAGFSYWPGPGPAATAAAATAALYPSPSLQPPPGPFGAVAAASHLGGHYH
Summary of the method: (§1)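 Human transcription factors were made in yeast as GST fusions, captured on glutathione beads and barcoded with DNA. With a tag-only sample included, the pool was incubated with 200 nmole of a random double-stranded 16-mer DNA library in Tris/NaCl/DTT/glycerol buffer at room temperature for 30 min, then crosslinked with 0.1% formaldehyde after washing, ligated by proximity, amplified and sequenced. For binding signal, each hexamer's read frequency for a factor is divided by its frequency for the tag-only sample.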

ETV5 = ETV5 (Homo sapiens, UniProt P41161 1-510); details: protein: recombinant; tags: N-terminal GST; dsDNA, one strand shown
ETV5, sequence (P41161 whole entry): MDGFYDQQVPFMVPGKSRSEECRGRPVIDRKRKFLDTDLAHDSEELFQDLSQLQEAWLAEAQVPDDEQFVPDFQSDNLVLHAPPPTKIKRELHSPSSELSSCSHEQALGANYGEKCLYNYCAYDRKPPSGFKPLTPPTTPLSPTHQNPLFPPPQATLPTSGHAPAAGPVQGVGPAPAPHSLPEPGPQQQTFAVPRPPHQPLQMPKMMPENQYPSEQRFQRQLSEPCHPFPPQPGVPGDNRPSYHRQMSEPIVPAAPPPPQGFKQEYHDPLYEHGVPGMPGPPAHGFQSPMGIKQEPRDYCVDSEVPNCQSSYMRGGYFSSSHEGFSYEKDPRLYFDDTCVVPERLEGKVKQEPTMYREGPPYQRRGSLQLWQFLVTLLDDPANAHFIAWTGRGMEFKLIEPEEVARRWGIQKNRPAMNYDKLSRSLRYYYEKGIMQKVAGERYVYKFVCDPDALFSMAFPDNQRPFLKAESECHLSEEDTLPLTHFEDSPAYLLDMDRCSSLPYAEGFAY
Summary of the method: as §1

HSF1 = HSF1 (Homo sapiens, UniProt Q00613 1-529); details: protein: recombinant; tags: N-terminal GST; chain copies: 3; dsDNA, one strand shown
HSF1, sequence (Q00613 whole entry): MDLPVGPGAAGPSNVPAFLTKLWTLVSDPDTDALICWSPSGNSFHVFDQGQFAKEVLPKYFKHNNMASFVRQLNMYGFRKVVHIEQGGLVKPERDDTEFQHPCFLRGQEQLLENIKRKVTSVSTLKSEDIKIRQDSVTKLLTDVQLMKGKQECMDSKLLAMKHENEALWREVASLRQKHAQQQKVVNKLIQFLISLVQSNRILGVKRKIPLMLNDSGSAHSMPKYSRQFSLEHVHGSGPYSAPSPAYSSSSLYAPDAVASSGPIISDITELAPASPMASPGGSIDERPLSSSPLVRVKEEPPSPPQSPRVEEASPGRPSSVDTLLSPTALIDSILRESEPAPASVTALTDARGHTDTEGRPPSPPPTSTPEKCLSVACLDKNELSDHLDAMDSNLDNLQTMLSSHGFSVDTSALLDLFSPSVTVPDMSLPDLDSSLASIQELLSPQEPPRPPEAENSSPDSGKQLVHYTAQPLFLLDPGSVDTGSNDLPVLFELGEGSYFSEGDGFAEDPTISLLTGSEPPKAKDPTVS
Summary of the method: as §1

SPIC = biological target: T2, SPIC (Homo sapiens, UniProt Q8N5J4 1-248); details: protein: recombinant; tags: N-terminal GST; dsDNA, one strand shown
T2 sequence: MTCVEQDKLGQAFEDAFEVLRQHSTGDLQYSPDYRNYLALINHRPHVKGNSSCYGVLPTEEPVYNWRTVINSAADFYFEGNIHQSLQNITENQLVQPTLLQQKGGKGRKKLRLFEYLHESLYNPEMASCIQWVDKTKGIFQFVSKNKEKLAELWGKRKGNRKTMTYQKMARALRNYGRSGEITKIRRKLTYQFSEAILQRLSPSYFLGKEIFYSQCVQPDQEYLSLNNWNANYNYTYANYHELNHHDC
Summary of the method: as §1

ELF4 = ELF4 (Homo sapiens, UniProt Q99607 1-663); details: protein: recombinant; tags: N-terminal GST; dsDNA, one strand shown
ELF4, sequence (Q99607 whole entry): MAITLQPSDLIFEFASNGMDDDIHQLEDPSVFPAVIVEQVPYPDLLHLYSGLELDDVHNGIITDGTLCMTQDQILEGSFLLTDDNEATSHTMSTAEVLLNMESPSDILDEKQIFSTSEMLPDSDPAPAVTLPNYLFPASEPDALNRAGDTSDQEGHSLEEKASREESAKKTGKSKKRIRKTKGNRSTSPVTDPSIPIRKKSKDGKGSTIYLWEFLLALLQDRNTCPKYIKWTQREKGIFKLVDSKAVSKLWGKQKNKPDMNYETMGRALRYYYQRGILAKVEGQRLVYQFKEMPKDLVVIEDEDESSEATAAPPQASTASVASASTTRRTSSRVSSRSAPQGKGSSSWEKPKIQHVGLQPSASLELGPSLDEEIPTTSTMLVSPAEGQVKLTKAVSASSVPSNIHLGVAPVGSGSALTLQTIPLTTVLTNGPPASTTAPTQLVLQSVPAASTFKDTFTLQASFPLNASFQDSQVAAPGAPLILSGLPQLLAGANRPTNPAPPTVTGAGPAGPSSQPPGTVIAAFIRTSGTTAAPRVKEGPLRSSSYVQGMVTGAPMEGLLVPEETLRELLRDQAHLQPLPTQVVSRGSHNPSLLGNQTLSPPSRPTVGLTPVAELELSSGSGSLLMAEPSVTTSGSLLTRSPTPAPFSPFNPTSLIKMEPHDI
Summary of the method: as §1

ELK4 = biological target: T3, ELK4 (Homo sapiens, UniProt P28324-2 1-405); details: protein: recombinant; tags: N-terminal GST; dsDNA, one strand shown
T3 sequence: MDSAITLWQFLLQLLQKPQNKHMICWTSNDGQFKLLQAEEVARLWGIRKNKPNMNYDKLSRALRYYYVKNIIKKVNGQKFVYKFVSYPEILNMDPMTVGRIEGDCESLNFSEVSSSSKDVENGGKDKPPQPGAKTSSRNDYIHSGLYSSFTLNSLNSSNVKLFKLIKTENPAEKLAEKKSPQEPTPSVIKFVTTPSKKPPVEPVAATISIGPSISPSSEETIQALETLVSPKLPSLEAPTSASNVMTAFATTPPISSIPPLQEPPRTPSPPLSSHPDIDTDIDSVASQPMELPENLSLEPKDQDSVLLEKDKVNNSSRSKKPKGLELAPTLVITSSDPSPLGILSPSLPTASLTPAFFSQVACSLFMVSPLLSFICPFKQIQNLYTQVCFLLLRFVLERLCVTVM
Summary of the method: as §1

ETV2 = biological target: T4, ETV2 (Homo sapiens, UniProt O00321 1-342); details: protein: recombinant; tags: N-terminal GST; dsDNA, one strand shown
T4 sequence: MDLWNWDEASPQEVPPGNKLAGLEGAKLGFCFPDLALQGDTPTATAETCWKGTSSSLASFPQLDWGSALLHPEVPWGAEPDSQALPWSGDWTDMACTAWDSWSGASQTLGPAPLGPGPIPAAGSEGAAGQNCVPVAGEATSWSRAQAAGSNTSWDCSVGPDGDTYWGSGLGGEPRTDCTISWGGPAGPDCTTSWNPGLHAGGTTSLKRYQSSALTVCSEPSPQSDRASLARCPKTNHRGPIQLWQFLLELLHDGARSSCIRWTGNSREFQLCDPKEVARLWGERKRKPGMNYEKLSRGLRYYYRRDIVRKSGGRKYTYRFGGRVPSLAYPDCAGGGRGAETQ
Summary of the method: as §1

ELF3 = biological target: T5, ELF3 (Homo sapiens, UniProt P78545 1-371); details: protein: recombinant; tags: N-terminal GST; dsDNA, one strand shown
T5 sequence: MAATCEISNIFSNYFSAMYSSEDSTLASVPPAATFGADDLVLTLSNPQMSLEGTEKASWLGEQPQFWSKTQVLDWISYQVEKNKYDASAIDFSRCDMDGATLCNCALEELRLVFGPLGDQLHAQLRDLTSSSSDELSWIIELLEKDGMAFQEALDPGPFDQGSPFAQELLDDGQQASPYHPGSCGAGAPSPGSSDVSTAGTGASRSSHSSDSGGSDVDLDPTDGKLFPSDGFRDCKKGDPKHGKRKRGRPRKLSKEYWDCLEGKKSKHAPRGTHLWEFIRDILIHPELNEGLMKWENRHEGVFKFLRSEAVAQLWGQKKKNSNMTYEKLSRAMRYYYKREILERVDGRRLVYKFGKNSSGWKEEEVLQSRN
Summary of the method: as §1

CRX = CRX (Homo sapiens, UniProt O43186 1-299); details: protein: recombinant; tags: N-terminal GST; dsDNA, one strand shown
CRX, sequence (O43186 whole entry): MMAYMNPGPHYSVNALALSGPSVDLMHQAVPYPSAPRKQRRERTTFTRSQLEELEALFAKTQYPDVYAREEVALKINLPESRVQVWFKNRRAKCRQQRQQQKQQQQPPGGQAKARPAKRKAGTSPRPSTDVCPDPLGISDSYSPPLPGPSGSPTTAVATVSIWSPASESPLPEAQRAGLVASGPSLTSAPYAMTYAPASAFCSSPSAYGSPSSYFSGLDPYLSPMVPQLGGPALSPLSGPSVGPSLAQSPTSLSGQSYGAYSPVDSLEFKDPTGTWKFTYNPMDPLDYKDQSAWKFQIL
Summary of the method: as §1

ETV1 = ETV1 (Homo sapiens, UniProt P50549 1-477); details: protein: recombinant; tags: N-terminal GST; dsDNA, one strand shown
ETV1, sequence (P50549 whole entry): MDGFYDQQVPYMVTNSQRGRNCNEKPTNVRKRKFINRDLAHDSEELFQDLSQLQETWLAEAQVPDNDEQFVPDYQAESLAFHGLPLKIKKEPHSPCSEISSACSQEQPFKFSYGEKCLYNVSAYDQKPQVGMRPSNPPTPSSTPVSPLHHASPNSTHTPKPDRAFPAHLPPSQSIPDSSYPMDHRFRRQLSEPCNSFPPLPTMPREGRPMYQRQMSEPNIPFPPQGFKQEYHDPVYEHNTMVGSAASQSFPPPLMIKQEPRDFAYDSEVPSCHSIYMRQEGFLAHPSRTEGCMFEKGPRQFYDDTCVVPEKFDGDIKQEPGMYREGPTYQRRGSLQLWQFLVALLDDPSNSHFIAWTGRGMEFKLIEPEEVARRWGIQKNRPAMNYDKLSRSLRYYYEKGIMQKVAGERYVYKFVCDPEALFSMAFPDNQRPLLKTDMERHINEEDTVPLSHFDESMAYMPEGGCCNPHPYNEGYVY
Summary of the method: as §1

ERF = biological target: T6, ERF (Homo sapiens, UniProt P50548 1-548); details: protein: recombinant; tags: N-terminal GST; dsDNA, one strand shown
T6 sequence: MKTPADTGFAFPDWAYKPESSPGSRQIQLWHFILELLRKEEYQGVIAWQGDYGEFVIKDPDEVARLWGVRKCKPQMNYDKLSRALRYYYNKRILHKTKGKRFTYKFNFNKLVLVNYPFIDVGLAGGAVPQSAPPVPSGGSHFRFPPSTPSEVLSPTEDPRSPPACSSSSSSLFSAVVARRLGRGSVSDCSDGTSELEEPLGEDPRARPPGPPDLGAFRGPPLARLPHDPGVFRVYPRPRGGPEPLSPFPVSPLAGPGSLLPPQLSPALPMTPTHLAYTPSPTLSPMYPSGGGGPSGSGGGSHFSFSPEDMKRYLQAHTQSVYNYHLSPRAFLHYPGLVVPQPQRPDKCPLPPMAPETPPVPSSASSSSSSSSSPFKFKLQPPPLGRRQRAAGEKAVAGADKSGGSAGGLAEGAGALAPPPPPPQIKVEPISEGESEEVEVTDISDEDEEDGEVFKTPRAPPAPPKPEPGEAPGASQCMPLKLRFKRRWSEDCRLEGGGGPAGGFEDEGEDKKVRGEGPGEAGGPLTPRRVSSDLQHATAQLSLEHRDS
Summary of the method: as §1

ETV3L = biological target: T7, ETV3L (Homo sapiens, UniProt Q6ZN32 1-361); details: protein: recombinant; tags: N-terminal GST; dsDNA, one strand shown
T7 sequence: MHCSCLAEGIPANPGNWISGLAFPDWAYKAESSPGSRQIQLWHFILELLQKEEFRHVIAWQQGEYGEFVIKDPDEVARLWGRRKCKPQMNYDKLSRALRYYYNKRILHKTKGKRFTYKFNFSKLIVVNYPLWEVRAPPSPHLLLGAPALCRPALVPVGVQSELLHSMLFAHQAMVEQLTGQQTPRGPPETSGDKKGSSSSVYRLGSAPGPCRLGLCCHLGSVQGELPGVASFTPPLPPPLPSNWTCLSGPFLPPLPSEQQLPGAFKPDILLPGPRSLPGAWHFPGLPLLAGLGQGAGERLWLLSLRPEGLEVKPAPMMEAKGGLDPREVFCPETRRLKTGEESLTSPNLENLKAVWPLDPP
Summary of the method: as §1

ETS2 = biological target: T8, ETS2 (Homo sapiens, UniProt P15036 1-469); details: protein: recombinant; tags: N-terminal GST; dsDNA, one strand shown
T8 sequence: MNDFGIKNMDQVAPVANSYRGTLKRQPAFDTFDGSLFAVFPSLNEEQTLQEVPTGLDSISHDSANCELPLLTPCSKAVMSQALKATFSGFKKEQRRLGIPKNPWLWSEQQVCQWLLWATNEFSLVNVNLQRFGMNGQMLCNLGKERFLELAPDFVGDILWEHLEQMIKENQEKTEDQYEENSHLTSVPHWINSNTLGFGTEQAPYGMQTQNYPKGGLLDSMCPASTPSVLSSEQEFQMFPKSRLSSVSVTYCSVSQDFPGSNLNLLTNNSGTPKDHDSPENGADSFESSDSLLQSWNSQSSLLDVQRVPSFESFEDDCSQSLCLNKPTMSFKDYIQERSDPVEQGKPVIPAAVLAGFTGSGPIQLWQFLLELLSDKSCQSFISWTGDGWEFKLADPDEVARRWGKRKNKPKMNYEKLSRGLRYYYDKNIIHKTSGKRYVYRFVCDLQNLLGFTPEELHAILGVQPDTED
Summary of the method: as §1

SPDEF = biological target: T9, SPDEF (Homo sapiens, UniProt O95238 1-335); details: protein: recombinant; tags: N-terminal GST; dsDNA, one strand shown
T9 sequence: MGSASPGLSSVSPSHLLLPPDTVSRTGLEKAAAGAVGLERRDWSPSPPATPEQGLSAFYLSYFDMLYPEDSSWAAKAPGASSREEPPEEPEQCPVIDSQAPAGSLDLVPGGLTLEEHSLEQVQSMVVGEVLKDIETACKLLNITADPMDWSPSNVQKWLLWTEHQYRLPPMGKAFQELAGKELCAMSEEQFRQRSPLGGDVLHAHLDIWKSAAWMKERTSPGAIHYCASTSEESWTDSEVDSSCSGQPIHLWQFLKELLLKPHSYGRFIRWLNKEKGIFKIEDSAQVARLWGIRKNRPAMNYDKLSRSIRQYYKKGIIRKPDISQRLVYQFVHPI
Summary of the method: as §1

ETV7 = biological target: T10, ETV7 (Homo sapiens, UniProt Q9Y603 1-341); details: protein: recombinant; tags: N-terminal GST; dsDNA, one strand shown
T10 sequence: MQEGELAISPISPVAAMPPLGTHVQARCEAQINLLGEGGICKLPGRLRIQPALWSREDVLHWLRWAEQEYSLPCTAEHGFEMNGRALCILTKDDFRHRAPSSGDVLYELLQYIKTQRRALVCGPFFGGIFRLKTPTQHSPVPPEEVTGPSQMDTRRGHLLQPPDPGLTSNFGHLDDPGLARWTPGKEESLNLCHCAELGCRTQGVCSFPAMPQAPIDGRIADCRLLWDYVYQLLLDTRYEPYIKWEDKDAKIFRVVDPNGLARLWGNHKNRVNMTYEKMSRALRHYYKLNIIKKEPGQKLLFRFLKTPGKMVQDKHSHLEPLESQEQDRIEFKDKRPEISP
Summary of the method: as §1

ELF5 = biological target: T11, ELF5 (Homo sapiens, UniProt Q9UKW6-2 1-255); details: protein: recombinant; tags: N-terminal GST; dsDNA, one strand shown
T11 sequence: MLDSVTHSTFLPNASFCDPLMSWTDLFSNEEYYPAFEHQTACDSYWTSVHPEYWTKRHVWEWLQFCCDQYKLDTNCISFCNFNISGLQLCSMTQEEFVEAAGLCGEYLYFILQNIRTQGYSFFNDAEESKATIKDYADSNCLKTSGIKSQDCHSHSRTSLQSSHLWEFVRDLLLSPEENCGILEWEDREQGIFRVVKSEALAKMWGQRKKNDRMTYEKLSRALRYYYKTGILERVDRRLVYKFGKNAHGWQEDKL
Summary of the method: as §1

ETV3 = biological target: T12, ETV3 (Homo sapiens, UniProt P41162-2 1-143); details: protein: recombinant; tags: N-terminal GST; dsDNA, one strand shown
T12 sequence: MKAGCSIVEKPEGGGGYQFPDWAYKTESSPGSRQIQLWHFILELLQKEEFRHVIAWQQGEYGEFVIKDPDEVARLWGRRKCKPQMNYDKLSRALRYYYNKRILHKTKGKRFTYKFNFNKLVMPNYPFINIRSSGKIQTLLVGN
Summary of the method: as §1

ETV6 = ETV6 (Homo sapiens, UniProt P41212 1-452); details: protein: recombinant; tags: N-terminal GST; dsDNA, one strand shown
ETV6, sequence (P41212 whole entry): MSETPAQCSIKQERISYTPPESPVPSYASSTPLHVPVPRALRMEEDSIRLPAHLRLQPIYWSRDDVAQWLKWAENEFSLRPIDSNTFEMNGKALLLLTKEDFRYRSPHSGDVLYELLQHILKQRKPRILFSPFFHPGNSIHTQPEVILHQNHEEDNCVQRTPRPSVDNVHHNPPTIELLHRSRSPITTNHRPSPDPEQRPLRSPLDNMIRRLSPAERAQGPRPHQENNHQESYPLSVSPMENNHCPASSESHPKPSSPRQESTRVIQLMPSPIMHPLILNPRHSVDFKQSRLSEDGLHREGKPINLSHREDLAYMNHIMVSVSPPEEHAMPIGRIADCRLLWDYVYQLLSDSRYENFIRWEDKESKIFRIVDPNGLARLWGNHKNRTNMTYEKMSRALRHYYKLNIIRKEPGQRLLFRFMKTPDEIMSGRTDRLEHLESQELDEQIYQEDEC
Summary of the method: as §1

ATCTCG
binding signal (FEV): 1.19 fold enrichment (6-mer frequency, TF over GST control) | binding signal (ETV5): 1.35 fold enrichment (6-mer frequency, TF over GST control) | binding signal (HSF1): 2.44 fold enrichment (6-mer frequency, TF over GST control) | binding signal (SPIC): 1.19 fold enrichment (6-mer frequency, TF over GST control) | binding signal (ELF4): 1.32 fold enrichment (6-mer frequency, TF over GST control) | binding signal (ELK4): 1.42 fold enrichment (6-mer frequency, TF over GST control) | binding signal (ETV2): 1.51 fold enrichment (6-mer frequency, TF over GST control) | binding signal (ELF3): 1.55 fold enrichment (6-mer frequency, TF over GST control) | binding signal (CRX): 1.92 fold enrichment (6-mer frequency, TF over GST control) | binding signal (ETV1): 1.46 fold enrichment (6-mer frequency, TF over GST control) | binding signal (ERF): 1.36 fold enrichment (6-mer frequency, TF over GST control) | binding signal (ETV3L): 1.38 fold enrichment (6-mer frequency, TF over GST control) | binding signal (ETS2): 1.42 fold enrichment (6-mer frequency, TF over GST control) | binding signal (SPDEF): 1.28 fold enrichment (6-mer frequency, TF over GST control) | binding signal (ETV7): 1.38 fold enrichment (6-mer frequency, TF over GST control) | binding signal (ELF5): 1.28 fold enrichment (6-mer frequency, TF over GST control) | binding signal (ETV3): 1.29 fold enrichment (6-mer frequency, TF over GST control) | binding signal (ETV6): 1.3 fold enrichment (6-mer frequency, TF over GST control)
